Source: PubChem BioAssay
Platelet DG rel: platelet dense granule release activity | human platelet-rich plasma, SFLLRN dense granule ATP release, luminescence | inhibition, %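 (compounds screened at 7.5 µM in platelet-rich plasma)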 | actives 0.22% (n = 300,000) | AID 1663;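 active means mean replicate score, as percent of positive control, at or above 50; inconclusive means mean below 50 but at least one replicate at or above 50; inactive means mean and every replicate below 50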
KLF5 inh: inhibitors of KLF5 expression; DLD-1 KLF5 promoter-luciferase reporter, luminescence; inhibition, % at 5 µM; actives 0.23% (n = 290,000); AID 1700;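 active means inhibition above a per-plate limit of that plate's mean compound inhibition plus 3 SD, cut at about 60% in these data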;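 further: 0% = DMSO wells and 100% = LY294002 at 200 µM; higher means less KLF5 promoter-driven luciferase light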
HIF activator: HIF pathway transcriptional activation; U2OS HRE-luciferase reporter, luminescence; normalized: DMSO 0%, desferrioxamine 100%; actives 0.32% (n = 300,000); activation, % at 7.5 µM (by protocol);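 active means mean activation of at least 10% of the iron chelator positive control signal, with at least half of replicates also reaching 10%; inconclusive means mean and replicate majority disagree about reaching 10%; inactive means mean and most replicates under 10%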
Wee1 degr inh: inhibitors of human Wee1 degradation | HeLa Luc-Wee1K328M stability, luciferase luminescence; 100% = proteasome inhibitor MG132 effect | reporter increase, % at 5 µM | actives 1.2% (n = 220,000);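 active means activation above the mean of all tested compounds plus 3 SD, set per screening run, cut at about 8.8% in these data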;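 further: cells exposed to compound for 20 h before luminescence read; 0% = DMSO alone and 100% = MG132 at 30 µM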
Target sequence (P30291 whole entry K328M): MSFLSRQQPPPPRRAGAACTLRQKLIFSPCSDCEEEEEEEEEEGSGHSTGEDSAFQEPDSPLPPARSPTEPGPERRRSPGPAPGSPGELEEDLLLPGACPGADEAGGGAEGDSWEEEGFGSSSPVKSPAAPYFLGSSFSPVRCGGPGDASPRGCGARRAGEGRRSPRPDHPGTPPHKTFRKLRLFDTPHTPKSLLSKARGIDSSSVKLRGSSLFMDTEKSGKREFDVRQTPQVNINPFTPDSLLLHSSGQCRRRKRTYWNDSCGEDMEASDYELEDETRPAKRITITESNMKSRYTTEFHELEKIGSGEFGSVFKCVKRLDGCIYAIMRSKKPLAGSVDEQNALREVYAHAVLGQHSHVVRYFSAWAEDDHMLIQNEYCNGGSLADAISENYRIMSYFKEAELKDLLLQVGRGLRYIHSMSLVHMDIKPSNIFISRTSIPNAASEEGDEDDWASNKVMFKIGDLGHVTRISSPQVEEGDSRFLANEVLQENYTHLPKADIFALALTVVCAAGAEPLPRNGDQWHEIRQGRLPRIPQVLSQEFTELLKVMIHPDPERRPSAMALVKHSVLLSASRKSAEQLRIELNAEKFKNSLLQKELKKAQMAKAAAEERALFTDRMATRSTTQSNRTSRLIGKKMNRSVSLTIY
aSyn UTR inh: 5' untranslated region of α-synuclein, MLPCN primary screen. alpha-synuclein 5'UTR reporter, inhibitor activity. inhibition, % (tested at 7.5 µM). actives 0.82% (n = 300,000); in the data active means inhibition above about 60%; inconclusive means no clear call, values can overlap the other calls;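 further: H4 neuroglioblastoma cells stably carrying SNCA 5'UTR luciferase fusion; 0% = DMSO wells and 100% = positive control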
Wee1 stab conf: confirmation of human Wee1 degradation inhibitors. shares compounds with Wee1 degr inh. HeLa Luc-Wee1K328M degradation, luminescence; vehicle 0%, proteasome-blocked wells 100%. activation, % at 5 µM. actives 4% (n = 1,100); in the data active means activation above about 8.9%
* marks the source's active call; other numbers are inactive results; ? = inconclusive; nt = no result given. Only some compounds are listed: those with a hit (about 2.1% of all), similar ones and a draw of the others.

SMILES	Platelet DG rel	KLF5 inh	HIF activator	Wee1 degr inh	aSyn UTR inh	Wee1 stab conf
CCCOc1ccc(C(=O)N/N=C/c2c[nH]c3ccc(Br)cc23)cc1	13.9	-24.7	-2.1	nt	6.2	nt
CCCOc1ccc(CNC(=O)C2CCN(c3nnc(N4CCCC4=O)s3)CC2)cc1	-1.9	-12.9	0.0	nt	17.7	nt
COc1cccc(C2=NOC(C(=O)N3CCN(c4ccccc4)CC3)C2)c1OC (centres undefined)	8.5	-0.5	-0.1	31.1*	8.8	3.1
O=C(O)c1c(C(=O)O)c(-c2ccc(Cl)c(Cl)c2)n2c1CSC2	-2.1	-14.2	0.8	nt	9.7	nt
O=C(CSc1nnc(CNC(=O)c2cccs2)o1)Nc1ccccc1	9.3	-16.3	-0.4	18.0*	-9.2	-2.1
c1ccc(-c2nnsc2-c2ccccc2)cc1	1.8	-18.6	0.7	nt	0.3	nt
CC1(C)c2ccccc2-n2c1cc1oc(=O)cc(O)c1c2=O	-1.8	11.3	-0.4	15.0*	19.7	2.3
Cc1ccc(NC(=O)Nc2ccc(Cl)cn2)cc1	1.5	-69.9	1.6	11.0*	-147.1	3.7
O=C(NCC1CCCO1)C(c1cccnc1)N(C(=O)Cc1cccs1)c1ccccc1 (centres undefined)	5.5	-31.4	1.0	16.9*	10.2	0.5
O=C(NC1=NCCS1)c1cccc(Br)c1	9.9	nt	2.2	nt	-74.7	nt
COc1ccc(NC(=O)CSCC(=O)NCCc2ccccn2)cc1	0.4	-16.6	-0.1	16.3*	-17.8	-1.5
O=C(Nc1ncc(Cc2ccccc2)s1)C1CCCO1 (centres undefined)	21.1	-181.9	0.2	11.0*	-34.4	0.2
Cc1cc(C)cc(-n2ncc3c2CCCC3NC(=O)CCN2Cc3ccccc3C2=O)c1 (centres undefined)	6.6	-10.8	-0.2	nt	24.6	nt
CCCn1c(/C=N/Nc2nc3ccccc3[nH]2)nc2ccccc21	nt	-119.3	nt	-0.9	nt	nt
COc1ccc(N2CCC(CNC(=S)Nc3cccc(C)c3)C2)cc1 (centres undefined)	-7.4	-42.8	0.0	11.1*	21.5	0.2
Nc1[nH]n(-c2ccccc2)c(=O)c1N=Nc1ccc2c(c1)OCO2	-0.6	-58.5	2.8	12.0*	-204.6	-1.6
CCOc1ccc(N(CC(=O)Nc2ccc(OC)cc2)C2=NC3CS(=O)(=O)CC3S2)cc1 (centres undefined)	-3.0	-24.1	-0.3	nt	-1.4	nt
C=CCNC(=O)N1CCC(c2nc3ccccc3s2)CC1	10.7	-1.1	3.0	nt	7.8	nt
Cc1ccc(NC(=S)NNC(=O)Nc2ccccc2)cc1	-3.0	-83.9	1.5	13.8*	-131.7	3.8
O=C(Cn1nnc(-c2ccc([N+](=O)[O-])cc2)n1)NNC(=O)c1ccccc1	-2.7	9.4	-0.5	nt	7.6	nt
CCOc1ccc(CC(=O)NNC(=S)NC)cc1	4.8	17.3	0.3	13.8*	0.7	-2.8
COc1cc(C(=O)NCc2nnc(SCC(=O)Nc3nc4ccccc4s3)o2)cc(OC)c1OC	6.7	-35.6	0.1	12.3*	-33.0	0.6
Cc1ccc(C2=NN(S(C)(=O)=O)C(c3cccs3)C2)cc1 (centres undefined)	11.7	-97.9	2.3	11.5*	-146.0	6.4
N#C/C(=C\c1ccc(OC(F)F)cc1)C(=O)N1CCCCC1	-2.3	1.5	-0.1	14.8*	-7.6	0.3
CC(C)(C)c1cc(NCc2ccccn2)n2ncc(-c3ccc(Cl)cc3)c2n1	-6.0	-1.3	0.0	1.5	16.5	nt
SMILES	Platelet DG rel	KLF5 inh	HIF activator	Wee1 degr inh	aSyn UTR inh	Wee1 stab conf
CCN1/C(=C/c2ccc3cc(C)ccc3[n+]2CC)Sc2cc(C)c(C)cc21	nt	-0.8	nt	-3.7	nt	nt
O=C(Nc1ccc(N2CCOCC2)c([N+](=O)[O-])c1)c1ccco1	0.6	-107.2	3.8	10.9*	-73.0	1.3
CN(C)C(CNc1ncnc2sc3c(c12)CCCCC3)c1ccco1 (centres undefined)	-6.6	-24.7	0.0	34.5*	10.5	4.9
CCc1ccccc1NC(=O)c1cnn(-c2ccccc2)c1C	0.6	-28.0	1.2	nt	-5.3	nt
COC(=O)Cn1c(=O)c(C)nc2ccccc21	-5.8	-23.9	-0.6	12.9*	32.9	-3.6
Cc1nc2sc(C(c3ccc(C(C)C)cc3)N3CCN(CCO)CC3)c(O)n2n1 (centres undefined)	-33.7	-45.3	0.0	23.6*	4.4	2.4
COc1ccc(N(CC(=O)Nc2ccc(S(=O)(=O)N3CCCCC3)cc2)S(C)(=O)=O)cc1OC	3.1	-35.1	-0.5	24.0*	21.2	0.0
CCCN(CC1CC1)C(=O)CSc1nnc(-c2cc(-c3cccs3)nc3ccccc23)o1	-0.6	-5.3	-0.6	18.7*	5.7	-2.3
COc1ccc(/C=C/C(=O)O/N=C(\N)c2ccccc2)cc1OC	5.2	-86.7	2.3	17.0*	-138.4	0.0
Fc1ccccc1/C=N/Nc1ncnc2ccccc12	16.6	5.0	3.3	11.5*	-241.1	2.9
COc1cc(NC(C)=O)ccc1-c1cc2ccccc2oc1=O	-7.9	-10.6	-0.4	14.6*	-9.9	-0.1
COc1ccccc1/C=C/C(=O)Nc1ccc2c(c1)CCC2	7.3	-101.6	3.5	10.9*	-151.0	6.2
NS(=O)(=O)c1ccc(CCNC(=O)c2coc3ccccc3c2=O)cc1	4.4	-13.7	2.5	nt	13.3	nt
COc1cc(/C=N/Nc2nc(=O)[nH]nc2C)ccc1O	3.9	-8.0	0.2	17.3*	-25.8	-3.1
Cc1ccc(C)c(NC(=O)CN(C)C(=O)CSC(C)C(=O)Nc2cc(C)on2)c1 (centres undefined)	-3.7	-22.4	-0.1	nt	-17.6	nt
COC(=O)C1(CC2CC(c3ccc(Cl)cc3)=NO2)CCN(C(=O)OC(C)(C)C)CC1 (centres undefined)	-12.5	nt	-4.2	nt	-21.5	nt
CC(=O)c1ccc(NC(=O)CSc2nnc(Cn3cnc4ccccc43)o2)cc1	0.9	7.3	-0.6	16.0*	3.4	2.3
COc1ccc(C2C3=C(Nc4ncnn42)c2ccccc2CCC3)cc1 (centres undefined)	-8.2	-12.8	-0.5	2.3	26.7	nt
COc1cccc(C(=O)C2CCCN(C/C=C/c3ccccc3OC)C2)c1 (centres undefined)	-1.0	-17.5	0.4	-0.9	-3.6	nt
COCCNc1c(-c2cc3ccc(C)c(C)c3[nH]c2=O)nc2ccccn12	-2.5	-104.4	2.4	12.9*	-153.0	2.2
O=S(=O)(c1ccc(N2CCC(c3ccc(Cl)cc3)=N2)cc1)N(CCO)CCO	0.4	-25.9	0.1	11.2*	0.3	0.0
Cc1ccc(S(=O)(=O)Nc2ccccc2C(=O)N2CCCCC2C)c(C)c1NS(C)(=O)=O (centres undefined)	1.4	-3.3	1.2	nt	22.3	nt
Cc1ccccc1NC(=O)NC(N)=O	-2.8	13.0	-0.2	14.1*	-1.1	-1.7
CC(=O)/C(=C\N(C)C)Sc1ccc(C)cc1	-4.8	-26.0	0.4	-0.1	-23.1	nt
CCOc1cc(CNc2ccc3c(c2)OCCO3)cc(Br)c1OCC(N)=O	-2.4	3.2	0.2	0.3	-65.5	nt
Cc1ccc(S(=O)(=O)c2ccc(Cl)cc2)cc1S(=O)(=O)N(C)CC(=O)O	8.8	8.1	0.1	1.3	2.0	nt
